Here are results for 11 compounds from PubChem BioAssay (Tox21).

Test [1] is described as follows: qHTS assay to identify small molecule agonists of the RXR signaling pathway - cell viability counter screen (AID 1159529).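 Also: HEK 293T cells carrying an RXR-alpha UAS beta-lactamase reporter; series mostly up to about 77 µM; nearly all actives have a fitted effect of over 50% in size.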 The gist of the method:
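In this parallel viability measure, GeneBLAzer RXR-alpha HEK 293T cells (2% charcoal-stripped FBS) were given a 5 hr preincubation, treated with compounds 16 hr at 37 C, and read by CellTiter-Glo luminescence.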

The nature of test [2]: qHTS assay to identify small molecule antagonists of the retinoid acid receptor (RAR) signaling pathway - cell viability counter screen (AID 1159551). Also: nearly all actives have a fitted effect of over 35% in size. The gist of the method:
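Cytotoxicity counter screen: ATP content quantified by CellTiter-Glo luminescence in C3RL4 cells treated 6 hr at 37 C with compound and retinol (1 uM final). Cells plated at 1,000/well and cultured overnight before dosing.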

A short description of test [3]: qHTS assay to identify small molecule antagonists of the retinoic acid receptor (RAR) signaling pathway (AID 1159552; also: nearly all actives have a fitted effect of over 50% in size). Summed up:
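C3RL4 RARE-luc cells, overnight plating; retinol 1 uM final added right after compound; 6 hr 37 C; luciferase read at 30 min RT.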

A short description of test [4]: qHTS assay to identify small molecule agonists of the retinoic acid receptor (RAR) signaling pathway (AID 1159553). Summed up:
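Luminescence was measured 30 min after luciferase reagent addition at room temperature. Before that, C3RL4 reporter cells (1,000 per well, plated overnight) were treated with compound for 6 hr at 37 C and 5% CO2.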

Test [5] is described as follows: qHTS assay to identify small molecule antagonists of the estrogen related receptor (ERR) signaling pathway from Tox21 library - cell viability counter screen (AID 1224834). Also: nearly all actives have a fitted effect of over 30% in size. Summed up:
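CellTiter-Fluor fluorescence, read after 30 min at 37 C, measures viability of ERR cells. Cells plated at 2,000/well and incubated 6 h before pin-tool compound addition, then exposed 17.5 hours at 37 C.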

In test [6] the target is Luciferin 4-monooxygenase (Photinus pyralis) (UniProt P08659). Nature of the test: qHTS assay to identify small molecule inhibitors of firefly luciferase (AID 1224835). Also: series mostly up to about 120 µM; nearly all actives have a fitted effect of over 25% in size. The gist of the method: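 Biochemical qHTS: compounds run as interplate titrations against purified firefly enzyme, with D-luciferin and ATP each at its KM concentration. Light output recorded by CCD imaging.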
Chain of Luciferin 4-monooxygenase (Photinus pyralis) (P08659 whole entry, looked up): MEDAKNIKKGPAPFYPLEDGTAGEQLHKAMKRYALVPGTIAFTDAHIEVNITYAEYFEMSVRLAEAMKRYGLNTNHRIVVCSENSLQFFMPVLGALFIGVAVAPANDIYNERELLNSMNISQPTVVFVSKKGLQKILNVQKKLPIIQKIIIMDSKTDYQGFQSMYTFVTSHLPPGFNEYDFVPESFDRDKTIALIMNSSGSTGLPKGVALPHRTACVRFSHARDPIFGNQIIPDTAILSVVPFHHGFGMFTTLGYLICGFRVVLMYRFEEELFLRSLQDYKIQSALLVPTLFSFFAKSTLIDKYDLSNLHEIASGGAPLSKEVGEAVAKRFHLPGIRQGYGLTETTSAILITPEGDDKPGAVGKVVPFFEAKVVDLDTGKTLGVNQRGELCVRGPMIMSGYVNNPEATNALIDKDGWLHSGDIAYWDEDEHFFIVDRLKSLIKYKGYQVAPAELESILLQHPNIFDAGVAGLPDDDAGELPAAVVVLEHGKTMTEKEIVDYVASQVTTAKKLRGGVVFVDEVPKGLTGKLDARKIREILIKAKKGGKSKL

Test [7] can be described thus: qHTS assay to identify small molecule agonists of the constitutive androstane receptor (CAR) signaling pathway - cell viability counter screen (AID 1224836). Also: series mostly up to about 92 µM; nearly all actives have a fitted effect of over 45% in size. Summed up: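 Using CellTiter-Fluor, viability of HepG2 cells harbouring hCAR and CYP2B6-2.2kb was measured following 23 h incubation with a 15-concentration compound series plus PK11195 (0.75 uM final).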
Test [8] is described as follows: qHTS assay to identify small molecule antagonists of the constitutive androstane receptor (CAR) signaling pathway - cell viability counter screen (AID 1224837). Also: series mostly up to about 92 µM; nearly all actives have a fitted effect of over 45% in size. The gist of the method: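 Cytotoxicity counter-screen: CellTiter-Fluor fluorescence after 23 h compound exposure (15-point qHTS) in double-stable HepG2-CYP2B6-hCAR cells, with 50 nM CITCO added.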
Test [9] addresses Nuclear receptor subfamily 1 group I member 3 (Homo sapiens) (UniProt Q14994). Nature of the test: qHTS assay to identify small molecule antagonists of the constitutive androstane receptor (CAR) signaling pathway (AID 1224838).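 Also: HepG2 cells stably expressing hCAR with CYP2B6 luciferase reporter stimulated by CITCO; nearly all actives have a fitted effect of over 40% in size.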 The gist of the method: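 Antagonism measured as luciferase signal (ONE-Glo, 30 min, room temperature) in CAR-stimulated cells: HepG2-CYP2B6-hCAR double-stable line exposed 24 hr at 37 C to compound in a 15-point series plus 50 nM CITCO.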

Test [10] has the same target. As to the kind of experiment: qHTS assay to identify small molecule agonists of the constitutive androstane receptor (CAR) signaling pathway (AID 1224839). Also: nearly all actives have a fitted effect of over 15% in size. Also: potency is read from the fitted curve at half-maximal effect. The gist of the method:
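Double-stable HepG2 cells (hCAR, CYP2B6-2.2kb) seeded 4 h before compound addition. Exposure 24 h with 0.75 uM PK11195 final. Luciferase detected by ONE-Glo.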

Test [11] can be described thus: qHTS assay to identify small molecule antagonists of the estrogen related receptor signaling pathway with the pleiotropic PPARgamma coactivator (PGC) from Tox21 10K library - cell viability counter screen (AID 1224840; active = well fitted cell-killing curve with a large enough effect in the repeat runs, not every such curve was filed as active; also: nearly all actives have a fitted effect of over 40% in size). The gist of the method: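 Counter-screen for cytotoxicity: after 17.5 h compound exposure at 37 C, CellTiter-Fluor reagent added to PGC/ERR cells for 30 min and fluorescence read. Cells were seeded at 2,000 per well 6 h before dosing.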

The nature of test [12]: qHTS assay to identify small molecule antagonists of the estrogen related receptor signaling pathway with the pleiotropic PPARgamma coactivator (PGC) from Tox21 10K library (AID 1224841; call rule not given here; also: series mostly up to about 92 µM; actives are mostly falling curves and most rising ones were filed inactive; nearly all actives have a fitted effect of over 50% in size). The gist of the method:
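Luminescence (One-Glo, 30 min at room temperature) after 18 h compound treatment at 37 C of PGC/ERR reporter cells plated at 2,000 cells/well and settled 6 h beforehand.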

Test [13] in a line: qHTS assay to identify small molecule antagonists of the estrogen related receptor (ERR) signaling pathway - cell viability counter screen (AID 1224818). Also: series mostly up to about 46 µM. The gist of the method:
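Cytotoxicity counter screen: fluorescence from CellTiter-Fluor, added after 17.5 h compound exposure at 37 C and read 30 min later. ERR cell line seeded at 2,000 cells/well, preincubated 6 h before dosing.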

Test [14] in a line: qHTS assay to identify small molecule antagonists of the estrogen related receptor signaling pathway with the pleiotropic PPARgamma coactivator (PGC) cell viability counter screen (AID 1224822; also: series mostly up to about 46 µM). Summed up: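 Viability counter-screen read by fluorescence intensity after 30 min with CellTiter-Fluor at 37 C; PGC/ERR reporter cells were exposed to compounds for 17.5 h at 37 C following a 6 h preincubation.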

A short description of test [15]: qHTS assay to identify small molecule agonists of the estrogen related receptor signaling pathway with the pleiotropic PPARgamma coactivator (PGC) from Tox21 10K library (AID 1224842). Also: nearly all actives have a fitted effect of over 15% in size. The gist of the method:
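PGC/ERR reporter cell line, 2,000 cells per well, incubated 6 h at 37 C before 23 nL compound in DMSO was added. After 18 h at 37 C, One-Glo luminescence read following 30 min at room temperature.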

Molecules are shown by their SMILES. Several values for one entry are separate records, joined by “and”; a condition that tells them apart may be missing. Identical values can stand only once. Results filed as inconclusive are left out. Activity calls are given as the source filed them. Unless noted, calls follow the shape of the dose curve; as a rule, active = well fitted curve in the direction sought with a large enough effect in the repeat runs; inconclusive = weak or mixed curves; inactive = no such curve, though single readings can be large; an effect the other way counts as inactive or inconclusive.

Chain of Nuclear receptor subfamily 1 group I member 3 (Homo sapiens) (Q14994 whole entry, looked up): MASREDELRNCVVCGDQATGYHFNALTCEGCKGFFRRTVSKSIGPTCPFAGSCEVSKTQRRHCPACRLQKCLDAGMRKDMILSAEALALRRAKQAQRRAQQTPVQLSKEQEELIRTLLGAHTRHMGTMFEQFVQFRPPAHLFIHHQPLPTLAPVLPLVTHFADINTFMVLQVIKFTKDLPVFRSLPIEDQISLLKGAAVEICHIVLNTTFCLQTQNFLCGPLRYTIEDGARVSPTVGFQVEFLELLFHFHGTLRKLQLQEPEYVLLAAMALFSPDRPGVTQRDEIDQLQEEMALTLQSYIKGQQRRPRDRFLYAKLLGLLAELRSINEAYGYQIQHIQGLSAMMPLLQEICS

For the compound `O=[N+]([O-])c1ccc(F)cc1F`, the Potency result in test [1], in [3], in [4], in [5], in [6] and in test [7] was “inactive” each time. For the same compound, the Potency entry in test [8], in test [9], in test [10], in [11] and in [12] was “inactive” each time. The compound was classed as inactive in test [2].

Turning to `OC[C@]1(O)OC[C@@H](O)[C@H](O)[C@@H]1O`, the Potency entry in test [1], in test [3], in test [4], in [5], in [6] and in test [7] was “inactive” in each case. For the same compound, the Potency result in [8], in test [9], in test [10] and in test [11] was “inactive” throughout. The outcome in test [2] was inactive.

For the compound `CC(C)(C)c1ccc(O)c(O)c1`, the Potency entry in test [1], in test [7], in [8] and in test [9] was “inactive” in each case. Besides, the compound was called inactive in test [13] and in [14]. Also, the Potency in [10] was 63.2 µM (active) and 24.3 µM (active).

Turning to `CN1C(=O)N(C)C(O)C1O` (stereo not given), the Potency result in [1], in test [3], in [4], in test [5], in test [6] and in test [7] was “inactive” throughout. Moreover, the Potency result in [8], in test [9], in test [10], in test [11] and in test [12] was “inactive” each time. Also, in [2], the outcome was inactive.

As for `O=c1[nH]c(=O)n([C@H]2C[C@H](O)[C@@H](CO)O2)cc1I`, the Potency entry in test [1], in test [3], in test [4], in test [5], in test [6] and in test [7] was “inactive” each time. Moreover, the Potency entry in test [8], in test [9], in [11] and in [12] was “inactive” each time. Further, the compound was classed as inactive in [2] and in test [15]. The Potency in test [10] was 11.9 µM (active).

With `NS(=O)(=O)c1cc(C(=O)O)cc(N2CCCC2)c1Oc1ccccc1`, the Potency entry in test [1], in [3], in test [4], in [5], in test [6] and in test [7] was “inactive” throughout. Further, the Potency result in test [8], in test [9], in test [10], in test [11] and in test [12] was “inactive” throughout. Besides, the compound was classed as inactive in test [2] and in test [15].

In the case of `NS(=O)(=O)c1ccccc1Cl`, the Potency result in test [1], in test [3], in [4], in test [5], in test [6] and in [7] was “inactive” each time. Moreover, the Potency result in test [8], in test [9], in test [10], in test [11] and in test [12] was “inactive” in each case. Further, the outcome in test [2] and in test [15] was inactive.

Consider `CCCCCCOC(=O)CCCCC(=O)OCCCCCC`, for which the Potency entry in test [1], in test [3], in [4], in [5], in test [7] and in test [8] was “inactive” in each case. The Potency entry in test [9], in test [10], in test [11] and in [12] was “inactive” throughout. Also, the result in test [2] and in test [15] was inactive.

On to `CCC(C)C1CCCCC1=O` (stereo not given), for which the Potency result in test [1], in test [3], in test [4], in test [5], in test [7] and in [8] was “inactive” each time. The Potency result in test [9], in test [10], in test [11] and in test [12] was “inactive” throughout. Further, the compound was called inactive in test [2] and in test [15].

As to `O=C1CC2CC1C1CCCC21` (stereo not given), the Potency entry in test [1], in test [3], in test [4], in test [5], in test [6] and in [7] was “inactive” in each case. Further, the Potency entry in [8], in test [9], in test [10], in test [11] and in test [12] was “inactive” in each case. In test [2], the outcome was inactive.

As for `CC/C=C\CCOC(C)=O`, the Potency entry in test [1], in test [3], in [4], in [5], in test [6] and in test [7] was “inactive” in each case. The Potency entry in [8], in test [9], in [10], in [11] and in [12] was “inactive” throughout. Moreover, the compound was called inactive in [2] and in test [15].
